Hit rate of the full screen: of about 5,500 compounds, about 2,000 (36%) were called active. Another 18% or so got no clear call; they are omitted. No stated cut-off is given here; in the data, active means normalized growth mostly below about 0.91 (no sharp cut-off); inconclusive means no clear call, values can overlap the other calls; inactive means mostly above about 0.92. Some of the results follow.
Test: chemical genetic growth profiling, strain panel (AID 1159580);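 further: tested at 20 µM; growth read once vehicle control cultures reached saturation at 30 °C; 1 = growth at the plate median or of vehicle wells; lower values mean less growth of the strain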
Details: S. cerevisiae deletion strains, growth OD
[1] = locus YAR019C, strain CDC15, active compounds read low
[2] = locus YBL105C, strain PKC1, active compounds read low
[3] = locus YBR135W, strain CKS1, active compounds read low
[4] = locus YBR136W, strain MEC1, active compounds read low
[5] = locus YBR160W, strain CDC28, active compounds read low
[6] = locus YDL017W, strain CDC7, active compounds read low
[7] = locus YDL028C, strain MPS1, active compounds read low
[8] = locus YDL101C, strain DUN1, active compounds read low
[9] = locus YDL108W, strain KIN28, active compounds read low
[10] = locus YDL132W, strain cdc53, active compounds read low
[11] = locus YDL214C, strain PRR2, active compounds read low
[12] = locus YDR052C, strain DBF4, active compounds read low
[13] = locus YDR054C, strain cdc34, active compounds read low
[14] = locus YDR226W, strain ADK1, active compounds read low
[15] = locus YDR477W, strain SNF1, active compounds read low
[16] = locus YER123W, strain YCK3, active compounds read low
[17] = locus YER133W, strain GLC7, active compounds read low
[18] = locus YFL009W, strain cdc4, active compounds read low
[19] = locus YFL029C, strain CAK1, active compounds read low
[20] = locus YFR003C, strain YPI1, active compounds read low
[21] = locus YFR019W, strain FAB1, active compounds read low
[22] = locus YFR028C, strain CDC14, active compounds read low
[23] = locus YGR040W, strain KSS1, active compounds read low
[24] = locus YGR052W, strain FMP48, active compounds read low
[25] = locus YGR092W, strain DBF2, active compounds read low
[26] = locus YHR030C, strain SLT2, active compounds read low
[27] = locus YHR079C, strain IRE1, active compounds read low
[28] = locus YHR082C, strain KSP1, active compounds read low
[29] = locus YHR205W, strain SCH9, active compounds read low
[30] = locus YIL147C, strain SLN1, active compounds read low
[31] = locus YJL095W, strain BCK1, active compounds read low
[32] = locus YJL128C, strain PBS2, active compounds read low
[33] = locus YJL157C, strain FAR1, active compounds read low
[34] = locus YJR016C, strain ILV3, active compounds read low
[35] = locus YJR066W, strain TOR1 (second series), active compounds read low
[36] = locus YJR066W, strain TOR1, active compounds read low
[37] = locus YKL048C, strain ELM1, active compounds read low
[38] = locus YKL067W, strain YNK1, active compounds read low
[39] = locus YKL101W, strain HSL1, active compounds read low
[40] = locus YKL193C, strain SDS22, active compounds read low
[41] = locus YKL203C, strain TOR2, active compounds read low
[42] = locus YLR113W, strain HOG1, active compounds read low
[43] = locus YLR133W, strain CKI1, active compounds read low
[44] = locus YLR403W, strain SFP1, active compounds read low
[45] = locus YML070W, strain DAK1, active compounds read low
[46] = locus YMR001C, strain CDC5, active compounds read low
[47] = locus YMR205C, strain PFK2 (second series), active compounds read low
[48] = locus YMR277W, strain FCP1, active compounds read low
[49] = locus YNL006W, strain LST8, active compounds read low
[50] = locus YNL020C, strain ARK1, active compounds read low
[51] = locus YNL161W, strain CBK1, active compounds read low
[52] = locus YNL183C, strain NPR1, active compounds read low
[53] = locus YNL207W, strain RIO2, active compounds read low
[54] = locus YNL222W, strain SSU72, active compounds read low
[55] = locus YNL307C, strain MCK1 (second series), active compounds read low
[56] = locus YOL078W, strain AVO1, active compounds read low
[57] = locus YOL136C, strain PFK27, active compounds read low
[58] = locus YOR061W, strain CKA2, active compounds read low
[59] = locus YOR119C, strain RIO1, active compounds read low
[60] = locus YOR231W, strain MKK1, active compounds read low
[61] = locus YOR329C, strain SCD5, active compounds read low
[62] = locus YPL031C, strain PHO85, active compounds read low
[63] = locus YPL153C, strain RAD53, active compounds read low
[64] = locus YPL204W, strain HRR25, active compounds read low
[65] = locus YPL209C, strain IPL1, active compounds read low
[66] = locus YPL256C, strain CLN2, active compounds read low
[67] = locus YPR025C, strain CCL1, active compounds read low
[68] = locus YPR106W, strain ISR1, active compounds read low
[69] = locus YPR111W, strain DBF20, active compounds read low
[70] = strain NNK1, active compounds read low
[71] = strain TSCII, active compounds read low

Measured: normalized growth

CC(=O)ON=C1c2cc([N+](=O)[O-])ccc2-c2ccc([N+](=O)[O-])cc21
inactive: [1] 0.948 | [2] 0.942 | [3] 0.949 | [4] 0.939 | [5] 0.955 | [6] 0.954 | [7] 0.933 | [8] 0.963 | [9] 0.937 | [10] 0.971 | [11] 0.85 | [12] 0.953 | [13] 0.942 | [14] 0.983 | [15] 0.729 | [16] 0.793 | [17] 0.867 | [18] 0.966 | [19] 0.948 | [20] 0.935 | [21] 0.933 | [22] 0.963 | [23] 0.702 | [24] 0.793 | [27] 0.825 | [28] 0.796 | [29] 0.858 | [30] 0.93 | [31] 0.778 | [32] 0.917 | [33] 0.835 | [34] 0.939 | [35] 0.682 | [36] 0.76 | [37] 0.892 | [38] 0.864 | [39] 0.761 | [40] 0.945 | [41] 0.843 | [43] 0.879 | [44] 0.776 | [45] 0.852 | [46] 0.942 | [47] 0.865 | [48] 0.936 | [49] 0.953 | [50] 0.836 | [51] 0.952 | [52] 0.745 | [53] 0.93 | [54] 0.939 | [55] 0.691 | [56] 0.95 | [57] 0.866 | [58] 0.751 | [59] 0.817 | [60] 0.848 | [61] 0.942 | [62] 0.701 | [63] 0.724 | [64] 0.749 | [65] 0.948 | [66] 0.891 | [67] 0.947 | [68] 0.964 | [69] 0.957 | [70] 0.944 | [71] 0.943
active: [25] 0.426 | [26] 0.788 | [42] 0.789

CCCCN(C)C(=O)c1cc([N+](=O)[O-])cc2c1-c1ccc([N+](=O)[O-])cc1C2=C(C#N)C#N
inactive: [1] 0.984 | [2] 0.988 | [3] 0.985 | [4] 0.977 | [5] 0.979 | [6] 0.985 | [7] 0.976 | [8] 0.98 | [9] 0.974 | [10] 0.969 | [11] 0.983 | [12] 0.975 | [13] 0.98 | [14] 0.994 | [15] 0.972 | [16] 0.942 | [17] 0.984 | [18] 0.983 | [19] 0.98 | [20] 0.984 | [21] 0.961 | [22] 0.98 | [23] 0.978 | [24] 0.953 | [25] 0.944 | [26] 0.968 | [27] 0.957 | [28] 1.04 | [29] 0.976 | [30] 0.982 | [31] 0.868 | [32] 0.959 | [33] 0.988 | [34] 0.973 | [35] 0.971 | [36] 0.973 | [37] 0.98 | [38] 0.971 | [39] 0.951 | [40] 0.977 | [41] 1.01 | [42] 0.871 | [43] 0.99 | [44] 0.966 | [45] 0.94 | [46] 0.977 | [47] 0.985 | [48] 0.976 | [49] 0.983 | [50] 0.985 | [51] 0.983 | [52] 0.968 | [53] 0.979 | [54] 0.978 | [55] 0.907 | [56] 0.968 | [57] 0.941 | [58] 0.971 | [59] 1.03 | [60] 0.876 | [61] 0.99 | [62] 0.967 | [63] 0.986 | [64] 0.958 | [65] 0.986 | [66] 0.968 | [67] 0.982 | [68] 0.985 | [69] 0.993 | [70] 0.994 | [71] 0.98
